# The campaign covered roughly 5,600 compounds. About 780 (14%) were called active. Roughly 3% stayed inconclusive and do not appear here. A selection follows. A number with no mark means an inactive call.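 Rule for the calls: active = mean signal decrease across replicates above about 35% based on untreated-well scatter, with enough replicates individually passing (limit read from the data); inconclusive = no rule stated though some were filed; inactive = the rest.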
# Assay: NIH3T3 cell viability loss – cherry-pick, single point, cytotoxicity control for T. cruzi proliferation inhibitor project, confirmation (AID 651742);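 note: 0% = median of neutral control wells and 100% = median of positive control wells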
# Details: NIH/3T3 viability, CellTiter-Glo ATP luminescence, 90 h; at 8.35 µM; hits give high values
row,Structure (SMILES),cytotoxicity (signal decrease)
1,O=C(Nc1cc(Cl)cc(Cl)c1)N[C@H]1CC[C@@H](CCNS(=O)(=O)c2cccc(F)c2)O[C@H]1CO,2.47%
2,OC[C@H]1[C@H](c2ccc(-c3cccc(F)c3)cc2)[C@@H]2CN(Cc3cncnc3)CCCCN12,13.1%
3,Cc1cccc(-c2ccc([C@H]3[C@@H](CO)N4CCCCN(Cc5cncnc5)C[C@H]34)cc2)c1,17.8%
4,Cc1ccc(-c2cnc3c(c2)C(=O)N([C@@H](C)CO)C[C@@H](C)[C@H](CN(C)Cc2ccccc2F)O3)cc1,33%
5,COc1ccc(CN(C)C[C@H]2Oc3ccc(NS(=O)(=O)c4ccc(Cl)cc4)cc3CC(=O)N([C@@H](C)CO)C[C@H]2C)cc1,12.2%
6,C[C@@H]1CN([C@H](C)CO)S(=O)(=O)c2ccc(C3=CCCC3)cc2O[C@H]1CN(C)Cc1ccccc1F,32%
7,CCCC#Cc1ccc2c(c1)O[C@@H](CN(C)C(=O)c1ccccc1F)[C@H](C)CN([C@H](C)CO)S2(=O)=O,19.4%
8,O=C(C1CCC1)N1CCCCN2[C@H](CO)[C@H](c3ccc(-c4cccc(F)c4)cc3)[C@@H]2C1,30.8%
9,Cc1ccc(S(=O)(=O)N(C)C[C@@H]2Oc3c(NC(=O)c4nc5ccccc5s4)cccc3C(=O)N([C@H](C)CO)C[C@@H]2C)cc1,23.6%
10,COc1ccc(C#Cc2cnc3c(c2)C(=O)N([C@@H](C)CO)C[C@H](C)[C@@H](CN(C)C(C)=O)O3)cc1,-3.17%
11,CC(C)C#Cc1ccc2c(c1)O[C@H](CN(C)Cc1ccccc1)[C@H](C)CN([C@@H](C)CO)S2(=O)=O,41.7% (active)
12,C[C@H]1CCCCO[C@H](CN(C)S(=O)(=O)c2ccc(Cl)cc2)[C@@H](C)CN([C@@H](C)CO)C(=O)c2cc(NC(=O)Nc3ccc4c(c3)OCO4)ccc2O1,6.45%
13,C[C@@H]1CN([C@H](C)CO)C(=O)c2cc(NS(=O)(=O)c3ccc(Cl)cc3)ccc2O[C@@H](C)CCCCO[C@H]1CN(C)Cc1ccccc1,1.2%
14,C[C@H]1CCCCO[C@H](CN(C)Cc2ccccc2)[C@@H](C)CN([C@@H](C)CO)C(=O)c2cc(NC(=O)c3ccccc3)ccc2O1,-15.3%
15,O=S(=O)(c1ccccc1)N1CC[C@@H]2[C@@H](CO)Nc3ccc(C#Cc4cccc(F)c4)cc3[C@@H]21,33%
16,C[C@H](CO)N1C[C@H](C)[C@@H](CN(C)C(=O)Nc2cc(F)ccc2F)Oc2cc(C#CC3CC3)ccc2S1(=O)=O,-4.87%
17,N#C[C@@H]1[C@H](c2ccc(C#Cc3cccc(F)c3)cc2)[C@@H](CO)N1C(=O)C1CCCC1,-6.1%
18,CCCC#Cc1ccc([C@H]2[C@H](CO)N3CCCCN(C(=O)c4ccc5c(c4)OCO5)C[C@@H]23)cc1,35.2% (active)
19,C[C@H]1CN([C@@H](C)CO)S(=O)(=O)c2ccc(C3=CCCCC3)cc2O[C@@H]1CN(C)Cc1ccccc1,119% (active)
20,CCCC#Cc1ccc2c(c1)O[C@H](CN(C)C(=O)CC)[C@@H](C)CN([C@H](C)CO)S2(=O)=O,17.5%

row,Structure (SMILES),cytotoxicity (signal decrease)
1,C[C@@H]1CCCCO[C@H](CN(C)C(=O)Nc2ccc(C(F)(F)F)cc2)[C@H](C)CN([C@H](C)CO)C(=O)c2cc(NC(=O)Nc3ccc(C(F)(F)F)cc3)ccc2O1,-8.85%
2,O=S(=O)(Cc1ccccc1)N1CCCCN2[C@@H](CO)[C@H](c3ccc(-c4cccnc4)cc3)[C@@H]2C1,5.7%
3,C[C@@H]1CCCCO[C@H](CN(C)Cc2ccc(Cl)c(Cl)c2)[C@H](C)CN([C@@H](C)CO)C(=O)c2cc(NC(=O)C3CCCCC3)ccc2O1,12.1%
4,COc1cccc(C#Cc2ccc([C@@H]3[C@H](C#N)N[C@H]3CO)cc2)c1,-25.2%
5,COc1ccccc1C#Cc1ccc([C@H]2[C@H](CO)N3CCCCN(C(=O)C4CCC4)C[C@@H]23)cc1,50.3% (active)
6,CCCN(C)C[C@H]1Oc2cc(C#CC3CCCC3)ccc2S(=O)(=O)N([C@H](C)CO)C[C@@H]1C,26.3%
7,C[C@@H]1CN([C@H](C)CO)C(=O)c2cc(NC(=O)Nc3ccc(F)cc3)ccc2O[C@@H](C)CCCCO[C@H]1CN(C)Cc1ccc(Cl)c(Cl)c1,40.8% (active)
8,C[C@@H]1CN([C@@H](C)CO)C(=O)CCCn2cc(nn2)CO[C@@H]1CN(C)S(=O)(=O)c1ccccc1F,-3.89%
9,C/C=C/c1ccc([C@H]2[C@H]3CN(S(=O)(=O)c4ccccc4)CCCCN3[C@H]2CO)cc1,20.3%
10,O=C(CN1CCOCC1)N1CCCCN2[C@@H](CO)[C@H](c3ccc(-c4ccccc4)cc3)[C@@H]2C1,8.85%
11,N#C[C@H]1[C@@H](c2ccc(C3=CCCCC3)cc2)[C@@H](CO)N1C(=O)NC1CCCCC1,42.8% (active)
12,CC(C)NC(=O)Nc1ccc2c(c1)C(=O)N([C@H](C)CO)C[C@H](C)[C@H](CN(C)C(=O)Nc1ccc(C(F)(F)F)cc1)OCCCC[C@@H](C)O2,-9.66%
13,C[C@H](CO)N1C[C@H](C)[C@H](CN(C)S(=O)(=O)c2ccc(F)cc2)OCCCC[C@H](C)Oc2ccc(NS(=O)(=O)c3ccc(Cl)cc3)cc2C1=O,22.2%
14,CNC[C@H]1OCCCC[C@H](C)Oc2ccc(NC(=O)Nc3c(C)noc3C)cc2C(=O)N([C@H](C)CO)C[C@H]1C,6.78%
15,C[C@H]1CN([C@@H](C)CO)C(=O)Cc2cc(NC(=O)Cc3cn(C)c4ccccc34)ccc2O[C@@H]1CN(C)Cc1ccccc1,-12.8%
16,C[C@H]1CCCCO[C@H](CN(C)Cc2ccccc2)[C@@H](C)CN([C@@H](C)CO)C(=O)c2cc(NC(=O)NC3CCCCC3)ccc2O1,12.5%
17,C[C@H]1CN([C@@H](C)CO)C(=O)c2cc(NC(=O)Nc3ccc4c(c3)OCO4)ccc2O[C@@H]1CN(C)Cc1ccc(Oc2ccccc2)cc1,16%
18,N#C[C@@H]1[C@@H](c2ccc(C#Cc3cccc(F)c3)cc2)[C@@H](CO)N1C(=O)C1CCC1,29.1%
19,C[C@@H]1CCCCO[C@H](CN(C)S(=O)(=O)c2ccc(Cl)cc2)[C@H](C)CN([C@@H](C)CO)C(=O)c2cc(NS(=O)(=O)c3cccs3)ccc2O1,-18.8%
20,C[C@@H]1CN([C@@H](C)CO)S(=O)(=O)c2ccc(C#CCC3CCCC3)cc2O[C@H]1CN(C)C(=O)CC1CC1,15%

row,Structure (SMILES),cytotoxicity (signal decrease)
1,C[C@@H]1CN([C@H](C)CO)C(=O)c2cccc(NC(=O)NC3CCCCC3)c2O[C@H]1CN(C)Cc1ccc(C(F)(F)F)cc1,-8.62%
2,COc1ccc(S(=O)(=O)N(C)C[C@H]2Oc3c(NC(=O)Nc4cccc5ccccc45)cccc3C(=O)N([C@@H](C)CO)C[C@H]2C)cc1,19.4%
3,C[C@@H]1CCCCO[C@H](CN(C)Cc2ccccc2)[C@@H](C)CN([C@@H](C)CO)C(=O)c2cc(NC(=O)Nc3ccc(F)cc3)ccc2O1,27.1%
4,C[C@@H]1CN([C@@H](C)CO)C(=O)c2cc(NC(=O)Nc3ccc(C(F)(F)F)cc3)ccc2O[C@@H](C)CCCCO[C@H]1CN(C)C(=O)c1ccccc1,23.5%
5,C[C@@H]1CN([C@@H](C)CO)C(=O)Cc2cc(NC(=O)C3CCCCC3)ccc2O[C@@H]1CN(C)Cc1ccc(C(=O)Nc2ccccc2N)cc1,37.8% (active)
6,C[C@@H]1CN([C@@H](C)CO)S(=O)(=O)c2ccc(C#Cc3ccc(F)cc3)cc2O[C@H]1CN(C)C(=O)c1ccccn1,30%
7,C[C@@H]1CCCCO[C@H](CN(C)C(=O)CCC(F)(F)F)[C@H](C)CN([C@H](C)CO)C(=O)c2cc(NS(C)(=O)=O)ccc2O1,5.17%
8,O=C(NCC1CCCCC1)[C@H]1[C@H](CO)[C@H]2Cn3c(cccc3=O)[C@H]2N1C(=O)CC1CC1,0.341%
9,C[C@@H]1CCCCO[C@@H](CN(C)Cc2ccc(C(F)(F)F)cc2)[C@@H](C)CN([C@H](C)CO)C(=O)c2cc(NC(=O)Nc3ccccc3)ccc2O1,-2.03%
10,COCC(=O)N1[C@H](CO)[C@@H](c2ccc(C#Cc3ccccc3F)cc2)[C@@H]1C#N,-6.81%
11,COCC(=O)N(C)C[C@@H]1Oc2ncc(C#Cc3ccccc3OC)cc2C(=O)N([C@@H](C)CO)C[C@H]1C,1.95%
12,CCS(=O)(=O)N1CCCCN2[C@@H](CO)[C@@H](c3ccc(-c4ccccc4)cc3)[C@@H]2C1,18.2%
13,N#Cc1cccc(-c2ccc([C@H]3[C@H](CO)N4CCCCN(C(=O)Nc5cccc(F)c5)C[C@@H]34)cc2)c1,32.4%
14,Cc1ccc(S(=O)(=O)N(C)C[C@@H]2OCCCC[C@@H](C)Oc3ccc(NS(=O)(=O)c4ccc(F)cc4)cc3C(=O)N([C@H](C)CO)C[C@H]2C)cc1,-0.859%
15,C[C@@H]1CN([C@@H](C)CO)S(=O)(=O)c2ccc(C#Cc3ccc(F)cc3)cc2O[C@H]1CN(C)S(C)(=O)=O,25.6%
16,CC(C)NC(=O)N1[C@H](C#N)[C@H](c2ccc(C#CC3CCCCC3)cc2)[C@H]1CO,-28%
17,CCC(=O)N1CCCCN2[C@H](C1)[C@@H](c1ccc(-c3ccc(F)cc3)cc1)[C@@H]2CO,15.5%
18,COc1cccc(S(=O)(=O)Nc2ccc3c(c2)[C@H]2C[C@H](CC(=O)NCc4ccc(Cl)cc4)O[C@H](CO)[C@H]2O3)c1,-23.8%
19,O=C(Nc1ccccc1F)N1CCCCN2[C@H](CO)[C@@H](c3ccc(-c4cccnc4)cc3)[C@H]2C1,5.63%
20,C[C@H](CO)N1C[C@H](C)[C@H](CN(C)Cc2ccncc2)Oc2cc(-c3ccncc3)ccc2S1(=O)=O,19.9%

# Reference: PubChem BioAssay AID651742 (Broad Institute, 2012)
